Bioassay records (PubChem BioAssay)
BAZ2B block: BAZ2B (human) inhibition; AlphaScreen BAZ2B-H3K14Ac peptide displacement; Q9UIF8; actives 4.4% (n = 360,000); Potency, µM (series often up to 114 µM), without a hit: at the top dose activity change, negative = inhibition, usual class: inhibitors; further: on the % scale 0 is the no-effect control and ±100 the full control effect; nearly all actives have a fitted effect of over 60% in size
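In this displacement format the biotinylated H3(5-23) peptide acetylated at Lys14 serves as ligand at 50 nM, with BAZ2B at 50 nM in PBS pH 7.4 containing 0.01% Tween-20. Donor and acceptor beads are 10 ug/mL final.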
G9a inh: G9a (human) methyltransferase inhibition; Q96KQ7; G9a H3K9 monomethylation, AlphaScreen, 2 h; AID 504332; Potency, µM (doses to about 102 µM), without a hit: at the top dose activity, negative = inhibition, actives largely listed as inhibitors; actives 8.8% (n = 350,000); further: on the % scale 0 is the no-effect control and ±100 the full control effect; nearly all actives have a fitted effect of over 75% in size
Target sequence (Q96KQ7 913-1193 limits assumed): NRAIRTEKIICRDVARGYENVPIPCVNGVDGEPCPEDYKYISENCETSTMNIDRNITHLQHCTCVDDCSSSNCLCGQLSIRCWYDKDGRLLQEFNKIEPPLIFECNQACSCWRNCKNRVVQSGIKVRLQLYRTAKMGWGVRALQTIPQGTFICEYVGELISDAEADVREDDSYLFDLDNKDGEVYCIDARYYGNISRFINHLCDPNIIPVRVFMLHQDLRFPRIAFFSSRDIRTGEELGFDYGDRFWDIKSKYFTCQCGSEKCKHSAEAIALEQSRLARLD
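Quantitative HTS format: methyltransferase activity on a biotin-tagged H3K9 peptide is measured by AlphaScreen, using a rabbit anti-monomethyl-H3K9 antibody with streptavidin donor and anti-IgG acceptor beads. Final levels are 20 nM enzyme, 500 nM peptide, 20 uM SAM; 2 h RT.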
JMJD2A Tudor: JMJD2A Tudor domain (human) inhibition; AlphaScreen JMJD2A-Tudor / H3K4me3 peptide binding; Potency, µM (series often up to 114 µM), for inactives: at the highest dose activity change, negative = inhibition, usual class: inhibitors; actives 4.4% (n = 390,000); AID 504339; further: on the % scale 0 is the no-effect control and ±100 the full control effect; nearly all actives have a fitted effect of over 50% in size
VDR inhibitor: vitamin D3 receptor (human) inhibition | P11473 | VDR-SRC2-3 peptide fluorescence polarization, 2 h | Potency, µM, inactives show max response, negative = inhibition, usual class: inhibitors | actives 0.93% (n = 400,000); further: on the % scale 0 is the no-effect control and ±100 the full control effect
Target sequence (P11473 whole entry, looked up): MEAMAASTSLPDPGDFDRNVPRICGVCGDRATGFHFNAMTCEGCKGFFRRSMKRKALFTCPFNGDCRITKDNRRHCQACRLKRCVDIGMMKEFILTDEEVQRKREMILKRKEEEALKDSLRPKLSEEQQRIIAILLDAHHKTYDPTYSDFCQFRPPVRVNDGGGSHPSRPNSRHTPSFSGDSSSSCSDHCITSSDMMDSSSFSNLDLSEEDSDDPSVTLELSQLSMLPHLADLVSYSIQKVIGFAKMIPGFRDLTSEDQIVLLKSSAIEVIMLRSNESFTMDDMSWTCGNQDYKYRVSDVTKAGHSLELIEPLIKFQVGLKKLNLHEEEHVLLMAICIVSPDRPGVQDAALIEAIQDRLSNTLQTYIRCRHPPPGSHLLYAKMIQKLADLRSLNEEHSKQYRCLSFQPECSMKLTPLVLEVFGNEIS
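The screen uses fluorescence polarization to detect compounds that interfere with recruitment of the SRC2-3 coactivator peptide to VDR; plates are read after 2 h at room temperature.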
PLK1 PBD block: inhibitors of human PLK1 polo-box domain binding. actives 2.8% (n = 360,000). Potency, µM, without a hit: max response, negative = inhibition, most hits filed as inhibitors. Plk1 PBD binding of FITC phosphopeptide, fluorescence polarization; further: series mostly up to about 57 µM; on the % scale 0 is the no-effect control and ±100 the full control effect; nearly all actives have a fitted effect of over 65% in size
HP1b binding inh: HP1-beta chromodomain-methylated histone interaction inhibition. AID 540317. AlphaScreen HP1-beta / biotin-H3K9me3 peptide binding. actives 0.56% (n = 390,000). Potency, µM (series often up to 114 µM), without a hit: top-dose activity change, negative = inhibition, hits mostly inhibitors. P83916; further: nearly all actives have a fitted effect of over 70% in size
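AlphaScreen: HP1-beta (50 nM) preformed 30 min with biotin-H3(1-18)K9me3 peptide (50 nM) in PBS pH 7.4, 0.01% Tween-20. Compound added for 30 min at RT, then streptavidin donor/nickel chelate acceptor beads (10 ug/mL) for 30 min.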
Numbers without * were called inactive; ? = inconclusive; nt = not tested or not shown; ! = not active in a repeat; [ ] = another dose, or the depositor's remark. An excerpt weighted towards active compounds, which were near 11% of everything screened. The call rests on the fitted dose curve; in most records, active means well fitted curve in the direction sought with a large enough effect; inconclusive means small, poorly fitted or top-dose-only effect, or another doubt; inactive means no such curve, though single readings can be large; an effect the other way counts as inactive or inconclusive. Potency means the concentration at half of the fitted maximal effect.

SMILES | BAZ2B block | G9a inh | JMJD2A Tudor | VDR inhibitor | PLK1 PBD block | HP1b binding inh
Cn1cc(SCC(=O)Nc2ccc3c(c2)OCO3)c2ccccc21 | 13% | 25µM* | -32% | -17% | -23% | 17%
CCOC(=O)C1(C)CCCN1C(=O)c1snnc1C (stereo not given) | nt | nt | nt | nt | 0% | nt
COc1ccc(/C=C(\C#N)C(=O)c2c(C)[nH]c3ccccc23)cc1OC | ? | ? | ? | -17% | -19% | 1%
Cc1cc(Cl)ccc1NC(=O)CN1C(=O)COc2ccc(S(=O)(=O)N3CCC(C)CC3)cc21 | -11% | -28%[59 µM] | -9% | -7% | nt | 26%
COc1ccc(C(=O)NCCS(=O)(=O)N(C)C2CCCCC2)cc1 | 11% | -31% | -11% | -22% | -8% | 16%
CS(=O)(=O)c1ccc(C(=O)N(Cc2ccccc2)c2ccccc2)cc1 | -3% | 45µM* | -21% | -3% | -15% | 4%
O=S(=O)(CCc1ccncc1)Cc1ccc2c3c(cccc13)CC2 | -3% | 50µM* | -4% | -8% | 0% | 25%
CC(=O)N1CCc2cc(Br)cc(S(=O)(=O)CCC(=O)Nc3ccc(C)cc3Cl)c21 | 2% | ? | -6% | -7% | nt | 18%
Cc1ccc(OCCN2CCN(C)CC2)c([N+](=O)[O-])c1 | 50µM* | 2.5µM* | 3.5µM* | 6% | -2% | -45%
COc1cccc(/C=N/NC(=S)Nc2cccnc2)c1 | -16% | ? | -29% | -12% | -6% | 15%
C=CCn1c(O)c(N=NC(=O)OCC)c2ccccc21 | -27% | 12%[59 µM] | -18% | -3% | -12% | 18%
CN(C)S(=O)(=O)c1ccc(/C(O)=C2/C(=O)C(=O)N(Cc3cccnc3)C2c2ccco2)cc1 (stereo not given) | ? | ? | ? | 0% | -11% | 15%
NC1=NC[C@@H](Cc2ccc(O)cc2)N1CCCCC1CCCCC1 | -2% | -2%[12.7 µM] | -31% | 1% | -1% | 17%
CN1CCN(c2oc(COc3ccc(-c4ccccc4)cc3)nc2C#N)CC1 | 11µM* | 13µM* | 28µM* | 15% | -6% | 14µM*
O=C(NCc1ccccn1)C1(C(F)(F)F)C/C(=C\CCO)CCCO1 (stereo not given) | nt | nt | 28µM*! | -5% | -11% | 33%
COc1cccc(S(=O)(=O)Nc2ccc(C(=O)NCc3ccco3)cc2)c1 | -3% | -24%[59 µM] | -28% | 6% | -3% | 21%
Cc1cc(C)c2ccc(/C=N/O)nc2c1O | -7% | -6% | -19% | -6% | 0% | 32%
COc1ccc(CN(Cc2cccn2C)C(=O)c2cc3cc(OC)ccc3[nH]2)cc1 | ? | 50µM* | ? | -3% | -3% | -31%
CCOC(CNC(=O)c1ccc(N2CCc3ccccc32)c([N+](=O)[O-])c1)OCC | 40µM* | 11µM* | 56µM* | -16% | -9% | 28µM*
Cn1nc(-c2ccccn2)nc2c(=O)n(C)c(=O)nc1-2 | 10µM* | 14µM* | 11µM* | 10% | -11% | 20%
CCN(CC)C(=O)CC(c1ccc(N(C)C)cc1)c1c(O)cc(OC)cc1OC (stereo not given) | ? | ? | 50µM* | ? | -2% | -16%
CC1Oc2ccccc2C=C1/C=N/Nc1ccc(C(=O)O)cc1 (stereo not given) | -30% | ? | -10%[11.4 µM] | ? | 24µM* | -14%
O=C(Nc1c(-c2ccc3c(c2)OCO3)[nH][nH]c1=O)c1cnccn1 | nt | nt | nt | nt | -9% | nt
Cc1ccc(-n2c(CCC(=O)O)ccc2-c2cccs2)cc1C | ? | ? | ? | ? | -20% | -3%
CCOC(=O)c1cc(S(=O)(=O)NC2CCN(C(=O)OCC)CC2)cn1C | 3% | 50µM* | -14% | -9% | -18% | 28%
SMILES | BAZ2B block | G9a inh | JMJD2A Tudor | VDR inhibitor | PLK1 PBD block | HP1b binding inh
COc1ccc(C(=O)NC(=S)NNC(=O)c2ccc(NC(C)=O)cc2)cc1Br | -2% | 40µM* | -15% | 8% | -12% | 12%
CC(C)(C)OC(=O)N1CCC(N2CCN(Cc3ccccc3)C(=O)C2=O)CC1 | 1% | 28%[59 µM] | -4% | 13% | nt | 42%
CCN1CCN(C(=O)Nc2cc(Cl)ccc2OC)CC1 | -15% | 50µM* | -5% | 0% | -2% | 19%
FC(F)(F)c1ccccc1CNCc1ccc2c(c1)OCO2 | ? | -63% | 20µM* | 1% | -10% | ?
CCOC(=O)c1noc(C)c1C(=O)Nc1nc(C)cc(C)n1 | -2% | -26% | -5% | 0% | 3% | 39%
Cc1noc(C)c1COC(=O)CCN1c2ccccc2Sc2ccccc21 | 2% | 4%[59 µM] | ? | ? | 21µM* | -14%
COc1cccc(NC(=S)NC(=O)/C=C/c2ccco2)c1 | 50µM* | 45µM* | ? | -15% | -26% | -12%
COCC(=O)C(C(=O)OC)[C@H](CCc1ccccc1)NC(=O)OC (stereo not given in full) | nt | nt | nt | 4% | nt | nt
CCCCNc1c(-c2ccc(OC)c(SC3CCCCC3)c2)nc2cc(C)ccn12 | ? | 14%[2.33 µM] | 56µM* | -12% | -11% | -15%
Cc1oc(S(=O)(=O)N2CCOCC2)cc1C(=O)Nc1ccc(Cl)cc1 | -2% | 7% | -7% | 5% | -3% | 31%
O=C1CCC(C(=O)OCC(=O)N2N=C3/C(=C\c4ccccc4)CCCC3C2c2ccccc2)N1 (stereo not given) | nt | nt | ? | -6% | 0% | 5%
Cc1c(O)ccc(C(=O)CN2CCN(c3ccc(F)cc3)CC2)c1O | -35% | 45µM* | -33% | -23% | -14% | -5%[57 µM]
CC(Oc1ccc(F)cc1)C(=O)Nc1ccc(N2CCOCC2)cc1N1CCOCC1 (stereo not given) | -34% | 56µM* | -16% | 5% | -5% | 4%
COc1cccc(OCc2cc(C(=O)N3CCN(C)C(c4ccccc4)C3)no2)c1 (stereo not given) | -29% | 28% | -4% | 6% | -5% | 45%
CCOC(=O)C1=C(CN2c3ccccc3CC2C)NC(=O)NC1c1ccccc1 (stereo not given) | 50µM* | ? | ? | 18% | -8% | ?
C#CCOCCOCCOCCNc1nc(N2CCN(C(=O)[C@H](CCCCN)n3cc(CCCC)nn3)CC2)nc(N2CCN(C(=O)[C@H](CCCCN)n3cc(CCCC)nn3)CC2)n1 | ? | 40µM* | ? | -8% | -6% | -7%
COc1cccc(C(=O)C[n+]2ccccc2/C=N/O)c1 | -25% | 50µM* | -2% | -1% | -6% | 43%
C=CC(=O)Nc1cccc(Oc2ncnc3[nH]cc(-c4cnc5ccccc5c4)c23)c1 | nt | nt | -11% | 3% | -16% | 22%
CC(=O)Nc1ccc2c(c1)nc1n2CCSC1 | -6% | -10% | -4% | 0% | -17% | 49%
COc1ccc(S(=O)(=O)Nc2ccccc2OC)cc1NC(=O)c1cc2ccccc2oc1=O | -1% | 5% | -21% | 9% | -5% | 7%
COCCN(CC1CCCN(C2Cc3ccccc3C2)C1)C(=O)CCC(N)=O (stereo not given) | 9% | -10% | -12% | 5% | -3% | 33%
CN(C)c1ccc(C(=S)Nc2ccccc2)cc1 | ? | -3% | -20% | 8% | -5% | 1%
CCOC(=O)c1c(O)c(Cl)c(C)[nH]c1=O | nt | -10% | 79µM* | 5% | 27µM* | 5%
